# Screening results: PubChem BioAssay, Sanford-Burnham Center for Chemical Genomics
# Most compounds without a hit are left out; they make up all but 3% or so of the library.
# SENP8 block-1: inhibitors of human SENP8 protease; recombinant SENP8, Nedd8 substrate fluorescence; 360,000 tested, 0.64% active; inhibition, % at 20 µM; in the data active = inhibition mostly above about 40%, no sharp cut-off; inactive = mostly below about 27%
# SENP6 block: inhibitors of human SENP6 protease. Recombinant SENP6 catalytic domain, aminoluciferin luminescence. inhibition, % at 10 µM. 330,000 tested, 1.8% active. AID 2599;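 active = inhibition above about 50% at the single tested dose, limit read from the data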;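 also: plate controls were DMSO wells with enzyme for no effect and DMSO wells lacking enzyme for full effect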
# PPC-1+TRAIL kill: compounds killing PPC-1 cancer cells with TRAIL present (potentiator screen, no TRAIL-free arm); PPC-1 cells + TRAIL, ATPLite viability luminescence; 220,000 tested, 0.41% active; AID 1443; cell killing (% activity), % at 4 µM or 5 µM;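 active = cell killing above 50% in the first pass at 4 µM, then a duplicate retest at 5 µM averaging 50% or more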;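 also: plate controls were cells with TRAIL plus DMSO for no effect and medium-only wells lacking cells for full effect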
# SENP8 block-2: blocks the human protease SENP8. purified SENP8, Z-RLRGG-aminoluciferin cleavage, luminescence. inhibition, % at 10 µM. AID 2540. Q96LD8. 330,000 tested, 1.2% active; in the data active = inhibition above about 50%
# TRAIL sens C8: caspase-8 TRAIL sensitization. 360,000 tested, 1% active. AID 624354. NB7+C8 cells + TRAIL, ATPlite viability luminescence. inhibition (viability loss, TRAIL sensitization), % at 10 µM;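 active = compounds causing at least 50% loss of cell viability in the single-dose screen, relative to plate controls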
# SENP7 inh: SENP7 protease inhibition; Q9BQF6; recombinant SENP7, Z-RLRGG-aminoluciferin luminescence, 40 min; inhibition, % at 5 µM; 330,000 tested, 1.5% active; AID 434973;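 active = inhibition above about 50% at the single test dose, limit read from the data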;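 also: plate controls were DMSO with enzyme for no effect and no enzyme buffer wells for full effect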
# Target sequence (Q9BQF6 706-1050 limits assumed): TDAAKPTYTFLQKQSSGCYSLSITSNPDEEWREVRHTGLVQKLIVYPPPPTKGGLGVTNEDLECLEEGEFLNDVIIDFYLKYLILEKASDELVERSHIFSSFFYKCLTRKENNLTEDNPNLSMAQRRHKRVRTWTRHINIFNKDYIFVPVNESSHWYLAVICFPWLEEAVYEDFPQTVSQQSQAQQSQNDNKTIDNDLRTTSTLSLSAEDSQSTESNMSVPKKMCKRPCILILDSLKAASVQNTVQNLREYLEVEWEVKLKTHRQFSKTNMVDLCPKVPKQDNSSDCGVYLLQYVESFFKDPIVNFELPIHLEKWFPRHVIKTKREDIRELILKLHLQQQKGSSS
# SENP8 confirm: confirmation of human SENP8 protease inhibitors; shares compounds with SENP7 inh; Recombinant SENP8, Z-RLRGG-aminoluciferin luminescence, 60 min; inhibition, % at 12.5 µM; 6,200 tested, 40% active;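 active = mean inhibition across replicates above about 50%, limit read from the data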
# SENP6 confirm: confirmation of human SENP6 protease inhibitors; shares compounds with SENP7 inh; recombinant SENP6, Z-RLRGG-aminoluciferin luminescence; inhibition, % at 12.5 µM; 6,200 tested, 58% active
# SENP7 confirm: human SENP7 inhibition, confirmed | shares compounds with SENP7 inh | recombinant SENP7, Z-RLRGG-aminoluciferin luminescence, 40 min | inhibition, % at 12.5 µM | 6,200 tested, 69% active
# Casp3 SENP sel: selectivity test for SENP inhibitors: human caspase-3 inhibition; shares compounds with SENP7 inh; purified caspase-3, Z-DEVD-aminoluciferin luminescence, 60 min; inhibition, % at 12.5 µM; 6,200 tested, 60% active; AID 488918;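 active = mean inhibition above about 50%, limit read from the data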;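 also: plate controls were enzyme with DMSO for no effect and wells without caspase-3 for full effect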
# Target sequence (P42574 28-227 limits assumed): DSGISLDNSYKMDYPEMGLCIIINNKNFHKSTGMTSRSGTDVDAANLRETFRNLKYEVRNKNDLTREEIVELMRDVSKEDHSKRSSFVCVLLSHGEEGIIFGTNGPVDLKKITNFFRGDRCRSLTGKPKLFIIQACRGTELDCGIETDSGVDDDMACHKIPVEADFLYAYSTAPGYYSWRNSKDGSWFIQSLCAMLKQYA
# Luc interf: counter-screen for SENP inhibitors: luminescence interference. shares compounds with SENP7 inh. Pre-incubated SENP8/Z-RLRGG-aminoluciferin, luciferase luminescence interference. inhibition, % at 12.5 µM. 6,200 tested, 39% active. AID 488919;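 active = mean inhibition above about 50% when retested at one dose, limit read from the data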;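 also: plate controls were DMSO wells with completed reaction for no effect and substrate without enzyme for full effect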
# The depositor's hits bear a star; i = inactive; · = no result given.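 The calls were made as follows, unless noted: active = mean inhibition above about 50% in the one-dose retest (limit read from the data); inactive = the rest.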
SMILES,SENP8 block-1,SENP6 block,PPC-1+TRAIL kill,SENP8 block-2,TRAIL sens C8,SENP7 inh,SENP8 confirm,SENP6 confirm,SENP7 confirm,Casp3 SENP sel,Luc interf
CN(Cc1ccccc1)C(=O)C(=O)c1c[nH]c2ccccc12,9.2,·,·,·,7.3,·,·,·,·,·,·
CC1(C)OC(=O)C2=C(C[C@@H](CCc3ccccc3)O[C@H]2CCc2cccc(Cl)c2)O1,9.5,·,·,·,4.6,·,·,·,·,·,·
O=C(NC1=NCCS1)c1ccc(Cl)c(Cl)c1,27.4,69.5*,·,43.2,6.4,59.9*,10.9,63.0*,49.2,64.6*,8.8
Cc1ncc(CO)c(/C=N/N=C/c2ccccc2O)c1O,-35.2,60.4*,13.8,32.1,6.6,25.4,7.1,7.1,8.6,9.3,5.0
Cc1ccnc(NC(=O)c2cc3ccccc3o2)c1,-3.9,94.3*,·,90.2*,86.2*,98.6*,96.0*,96.7*,101.5*,96.6*,94.1*
O=C(/C=C/Nc1ccccc1F)c1cccs1,-78.9,95.8*,50.1*,96.2*,86.6*,100.0*,97.2*,99.8*,102.8*,97.5*,96.6*
COc1cccc2oc3ccc(C#CC4(N)CCCCC4)cc3c(=O)c12,i,53.6*,·,31.4,34.7,12.9,55.4*,51.9*,81.3*,70.2*,13.1
CC(=NNC(=O)c1cccs1)c1ccc2c(c1)OCCO2,-49.4,-1.9,·,-10.9,11.6,-13.6,·,·,·,·,·
Fc1ccc(-c2cnc(-c3cccs3)o2)cc1,-314.0,-19.3,13.8,1.4,10.0,21.0,·,·,·,·,·
CCOC(=O)c1cnc2c(C)c(Cl)ccc2c1N1CCN(CC)CC1,15.1,-10.0,·,4.7,-1.8,9.4,·,·,·,·,·
C[n+]1ccc2[nH]c3ccccc3c2c1,-41.3,·,·,·,-0.1,·,·,·,·,·,·
O=C(O)c1cccc(NC(=O)c2cccc(S(=O)(=O)Nc3cccc([N+](=O)[O-])c3)c2)c1,4.6,65.5*,·,51.3*,-9.6,30.0,71.8*,68.6*,86.1*,38.4,45.3
CN(C)c1ccc(N=Cc2nc(-c3ccccc3)oc2OC(=O)c2cccc(Br)c2)cc1,7.6,78.4*,22.0,48.6,6.3,47.3,-22.8,10.0,16.2,35.8,27.0
CCOC(=O)C1=CN(Cc2ccco2)S(=O)(=O)NC1c1ccc(Br)cc1F (stereo unspecified),8.1,·,·,·,-8.5,2.6,·,·,·,·,·
COc1ccc(NC(=O)c2cc(-c3cccnc3)nc3ccc(C)cc23)cc1OC,12.0,·,2.8,·,10.9,·,·,·,·,·,·
O=C(Nc1ccccc1F)c1ccc2snnc2c1,2.2,51.2*,·,21.4,-7.2,46.1,28.4,28.2,65.3*,71.5*,6.7
Cc1cccc(-c2nc(-c3ccncc3)no2)c1,22.0,-4.8,·,78.8*,17.1,81.7*,57.7*,84.1*,97.2*,85.1*,56.5*
NC(=O)c1sc2nc(-c3ccccc3)ccc2c1N,-289.2,21.8,·,19.6,3.7,10.8,·,·,·,·,·
Cc1ccc(N2C(=O)c3ccc(N)cc3C2=O)cc1C,-87.7,64.7*,-4.1,39.6,7.4,50.6*,63.0*,59.8*,85.9*,54.5*,62.8*
Cc1cc(/C(N)=N/OC(=O)c2ccc(Cl)cc2)no1,31.1,85.2*,11.8,79.8*,14.0,93.9*,24.2,85.9*,97.4*,92.3*,20.9
CCOC(=O)c1sc(NC(C)=O)cc1C,3.6,-6.8,-20.2,0.7,-6.1,1.7,·,·,·,·,·
Cc1ccc(C(=O)Nc2ccccc2C(=O)O)cc1S(=O)(=O)Nc1ccccc1,5.8,62.4*,·,32.8,-7.1,0.0,55.3*,52.4*,73.1*,32.6,62.8*
O=C(Oc1ccc(OC(=O)N2CCOCC2)cc1)c1ccccc1,21.9,38.3,32.9,26.4,-5.2,55.5*,-19.9,18.9,71.8*,47.1,-2.1
O=C(Nc1ccc(NC(=O)C2CC2)cn1)c1ccccc1Cl,10.3,-16.5,5.0,-14.0,7.4,-12.8,·,·,·,·,·
O=S(CC(O)(c1ccccc1)c1ccccc1)CC(O)(c1ccccc1)c1ccccc1,7.3,·,·,·,-5.6,·,·,·,·,·,·
SMILES,SENP8 block-1,SENP6 block,PPC-1+TRAIL kill,SENP8 block-2,TRAIL sens C8,SENP7 inh,SENP8 confirm,SENP6 confirm,SENP7 confirm,Casp3 SENP sel,Luc interf
COc1ccc2[nH]cc(C(=O)CN3CC(C)CC(C)C3)c2c1 (stereo unspecified),10.0,-20.3,·,2.2,-15.3,-3.2,·,·,·,·,·
CC(OC(=O)CCN=C1NS(=O)(=O)c2ccccc21)C(=O)c1ccccc1 (stereo unspecified),8.2,1.8,·,-7.4,3.9,0.9,·,·,·,·,·
Cc1ccccc1NS(=O)(=O)c1cccc(C(=O)Nc2cccc(C(=O)O)c2)c1,12.7,65.5*,·,33.6,1.3,11.5,51.8*,44.3,72.5*,12.2,26.4
Cc1ccc(-c2nc(-c3ccccc3)no2)cc1,6.1,63.1*,11.1,96.3*,36.8,98.1*,77.6*,86.4*,94.7*,90.9*,50.4*
CCOc1ccccc1NC(=O)COC(=O)C1CC(=O)N(c2c(C)cccc2C)C1 (stereo unspecified),7.0,8.3,·,-0.4,-6.2,-0.7,·,·,·,·,·
O=C(Nc1ccc(F)c(Cl)c1)c1ccc2c(=O)n3c(nc2c1)CCCCC3,17.0,75.7*,1.6,27.9,13.5,69.5*,13.6,59.7*,91.2*,61.6*,12.7
COc1cccc(N=Nc2c(C)[nH]n(-c3ccccc3)c2=O)c1,29.0,1.0,·,7.1,-1.2,1.5,·,·,·,·,·
CC(=O)Nc1cc(NC(C)=O)cc(C(=O)NCC2(N3CCOCC3)CCCCC2)c1,7.4,-9.2,·,2.0,-6.5,5.0,·,·,·,·,·
O=C1/C(=C/c2cccc(Br)c2)SC(=S)N1CCC(=O)N(CCO)c1ccccc1,17.7,-8.5,·,-5.1,-8.4,8.6,·,·,·,·,·
COc1cc(C=NO)nc(-c2ccccn2)c1,4.7,·,·,·,5.4,·,·,·,·,·,·
O=C(N=c1nc2ccccn2s1)c1ccccc1,-6.0,94.0*,83.5*,58.8*,83.9*,95.6*,54.4*,59.4*,65.5*,53.8*,26.0
O=C(Nc1nc2ccccc2s1)c1ccc(F)cc1,-43.4,88.2*,27.7,84.6*,45.8,93.3*,2.5,87.3*,99.9*,86.3*,47.6
Cc1nc(SCC(=O)N2CCCC2=O)c2c(C)c(C)sc2n1,10.9,·,·,·,14.9,·,·,·,·,·,·
CC(CNC(=O)c1ccccc1Cl)NC(=O)c1ccccc1Cl (stereo unspecified),24.6,-7.1,·,-7.5,-2.1,-1.2,·,·,·,·,·
CC1(C)CCC(=O)N2CC[C@H]3C[C@H](OC(=O)Nc4ccccc4)C[C@@H]1[C@H]32,14.9,68.6*,·,55.6*,11.6,72.9*,49.0,52.4*,86.9*,76.8*,69.3*
